Screening data from PubChem.
A selection: hits, their analogues and other compounds. The true share with any hit is near 7.4%.
NPC1 promoter act: NPC1 promoter activation | Huh7 NPC1 promoter luciferase reporter, 24 h | Potency, µM (titrated, usually from 9.22 µM), most hits filed as activators | 320,000 tested, 2.4% active | AID 485313; further: nearly all actives have a fitted effect of over 60% in size
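In 1536-well qHTS, Huh7 cells harboring an NPC1 promoter–luciferase construct received compound for 24 h; activation was quantified by luminescence following luciferase reagent addition.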
ELG1 genotoxic: inducers of genotoxicity in HEK293T ELG1-luciferase cells | AID 504466 | HEK293T ELG1-luciferase reporter, luminescence, 16 h | 330,000 tested, 1.3% active | Potency, µM (top dose mostly 46 µM), most hits filed as activators; further: nearly all actives have a fitted effect of over 60% in size
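Genotoxic stress is detected as increased luminescence from luciferase-tagged ELG1 in HEK293T cells, measured with ONE-Glo after a 16 hr treatment at 37 °C.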
Rab9 promoter act: activates the Rab9 promoter. Huh7 Rab9 promoter-luciferase reporter, luminescence, 24 h. Potency, µM (series often up to 9.22 µM), most hits filed as activators. 320,000 tested, 2.8% active. AID 485297; further: nearly all actives have a fitted effect of over 60% in size
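Using Huh7 cells stably transfected with Rab9 promoter–luciferase, compounds were incubated 24 h at 37 °C, 5% CO2; luciferase luminescence was read 10 min after reagent addition.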
SMN2 splice enh: enhancers of SMN2 splice variant expression. AID 1458. Potency, µM (top dose mostly 46.1 µM), most hits filed as activators. HEK293 SMN2-luciferase splicing reporter, luminescence, 30-36 h. 210,000 tested, 2.8% active; further: nearly all actives have a fitted effect of over 55% in size
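HEK293 cells carry an SMN2 […]–luciferase reporter in which exon 7 inclusion puts luciferase in frame. Cells were plated 10-12 h before compound addition, then incubated 30-36 h at 37C. ONE-Glo luminescence was read; sodium butyrate at 4.5 mM final served as control.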
p53 reactivation: re-activators of mutant p53; H1299 p53-A138V BP100-luciferase reporter, luminescence, 24 h; Potency, µM (top dose mostly 92.2 µM), most hits filed as activators; 320,000 tested, 0.063% active; further: nearly all actives have a fitted effect of over 45% in size
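H1299 (p53-null), stable ts p53-A138V + BP100-Luc; 1000 cells/well, Opti-MEM/10% FBS; cpd 4 pt, 1:5; 24 h, 37 deg C, 5% CO2; detection reagent 10 min RT; luminescence.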
FLuc counter: firefly luciferase modulation, counter-screen for miR-21 project; purified FLuc, Km substrates, luminescence inhibition; Potency, µM (titrated, usually from 57.5 µM), usual class: inhibitors; 360,000 tested, 6.9% active; AID 588342; further: nearly all actives have a fitted effect of over 55% in size
Target sequence (P08659 whole entry, looked up): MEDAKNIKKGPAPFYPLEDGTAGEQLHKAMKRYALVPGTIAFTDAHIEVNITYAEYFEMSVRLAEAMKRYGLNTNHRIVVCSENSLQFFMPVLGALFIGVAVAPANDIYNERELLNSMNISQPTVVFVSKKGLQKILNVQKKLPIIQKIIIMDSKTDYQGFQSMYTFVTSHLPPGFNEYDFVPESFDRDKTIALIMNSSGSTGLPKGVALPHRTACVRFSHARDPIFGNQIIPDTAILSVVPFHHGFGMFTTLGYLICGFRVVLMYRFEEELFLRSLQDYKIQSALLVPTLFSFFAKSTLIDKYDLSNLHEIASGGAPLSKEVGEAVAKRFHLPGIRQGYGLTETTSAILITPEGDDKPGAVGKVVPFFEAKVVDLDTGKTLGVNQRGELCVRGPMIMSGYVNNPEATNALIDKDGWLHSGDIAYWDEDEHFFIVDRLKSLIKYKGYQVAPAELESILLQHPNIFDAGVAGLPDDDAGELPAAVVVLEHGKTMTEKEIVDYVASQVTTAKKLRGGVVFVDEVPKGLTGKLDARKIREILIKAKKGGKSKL
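Purified P. pyralis luciferase, 10 nM final, with Km-level 10 uM D-luciferin and 10 uM ATP in 50 mM Tris acetate pH 7.5, 10 mM Mg acetate, 0.01% Tween-20, 0.05% BSA; 6-point qHTS titration about 60 µM downward; luminescence read.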
Numbers stand for hits; [ ] = dose if it differs, or a comment. The call rests on the fitted dose curve; in most records, active means well fitted curve in the direction sought with a large enough effect; inconclusive means small, poorly fitted or top-dose-only effect, or another doubt; inactive means no such curve, though single readings can be large; an effect the other way counts as inactive or inconclusive.

How did c1csc(CSc2nnc3sc4ccccc4n23)c1 do in these assays?
NPC1 promoter act: inconclusive; ELG1 genotoxic: inconclusive; Rab9 promoter act: 3.16µM; SMN2 splice enh: 14.1µM; p53 reactivation: inactive; FLuc counter: 16.9µM

What do the screens show for `Cc1ccc(-n2c(=O)cc(N3CCC(C)CC3)[nH]c2=O)cc1`?
NPC1 promoter act: inactive; ELG1 genotoxic: inactive; Rab9 promoter act: inactive; SMN2 splice enh: inactive; p53 reactivation: inactive; FLuc counter: inactive

Results for Cc1ccc(-c2ocnc2C(=O)Nc2nc(C)cs2)cc1 ?
NPC1 promoter act: inconclusive; ELG1 genotoxic: inactive; Rab9 promoter act: inactive; FLuc counter: inconclusive

Results for CCN(C(=O)CSc1nc(-c2ccc(C(C)C)cc2)no1)c1ccccc1 ?
FLuc counter: 9.5µM

How did C/C(=N\NC(=O)c1ccc(F)cc1)c1ccccn1 do in these assays?
NPC1 promoter act: inconclusive; ELG1 genotoxic: 5.17µM; Rab9 promoter act: inactive; p53 reactivation: inconclusive; FLuc counter: 8.49µM

Results for COc1ccccc1NC(=O)c1cc(-c2ccc(C)o2)nc2ccccc12 ?
NPC1 promoter act: inactive; ELG1 genotoxic: inactive; Rab9 promoter act: inactive; p53 reactivation: inactive; FLuc counter: 7.6µM

Results for O=C(NC1CCCCCCC1)c1cccc(Cl)c1 ?
NPC1 promoter act: inconclusive; ELG1 genotoxic: inconclusive; Rab9 promoter act: inconclusive; p53 reactivation: inconclusive; FLuc counter: 15.1µM

What do the screens show for `NC(=O)CS(=O)C[C@H](N)C(=O)O` (some centres undefined)?
SMN2 splice enh: inactive[9.22 µM]

What do the screens show for `Cc1ccc(C(=O)Nc2nnc(Cc3ccccc3)s2)cc1`?
NPC1 promoter act: inactive; ELG1 genotoxic: inactive; Rab9 promoter act: inactive[1.84 µM]; p53 reactivation: inactive; FLuc counter: inactive

How did CCC1CCc2nc3sc(C(=O)Nc4cccc(C(F)(F)F)c4)c(N)c3cc2C1 (centres undefined) do in these assays?
SMN2 splice enh: inactive; FLuc counter: inactive

What do the screens show for `O=C1Nc2ccccc2Nc2ncccc21`?
NPC1 promoter act: inactive; ELG1 genotoxic: inactive; Rab9 promoter act: inactive; SMN2 splice enh: inconclusive; p53 reactivation: inactive; FLuc counter: inactive

How did CC(Cc1ccccc1)N1C(=O)c2cccc([N+](=O)[O-])c2C1=O (centres undefined) do in these assays?
NPC1 promoter act: inactive; ELG1 genotoxic: inactive; Rab9 promoter act: inactive; p53 reactivation: inactive; FLuc counter: inactive

Results for O=C(Nc1ccccc1)C1Cc2ccccc2CN1C(=O)c1ccco1 (centres undefined) ?
NPC1 promoter act: inactive; ELG1 genotoxic: inactive; Rab9 promoter act: inactive; SMN2 splice enh: inactive; p53 reactivation: inconclusive; FLuc counter: 19µM

Results for CC(=O)c1sc(NC(=O)c2ccc(Br)o2)nc1C ?
NPC1 promoter act: inconclusive; ELG1 genotoxic: 16µM; Rab9 promoter act: inactive[1.84 µM]; p53 reactivation: inactive; FLuc counter: 19µM

How did COc1ccc(Oc2nc3c(c(=O)n(C)c(=O)n3C)n2Cc2ccccc2Cl)cc1 do in these assays?
SMN2 splice enh: inactive; FLuc counter: inactive

What do the screens show for `O=C(Nc1ccc(SC(F)F)cc1)c1ccccc1F`?
NPC1 promoter act: 2.5µM; ELG1 genotoxic: inconclusive; Rab9 promoter act: 1.8µM; SMN2 splice enh: 18µM; p53 reactivation: inconclusive; FLuc counter: 13µM

How did COc1cc2[nH]c(C(=O)N3CCC(Cc4ccccc4)CC3)cc2c(OC)c1OC do in these assays?
NPC1 promoter act: inactive; ELG1 genotoxic: inactive; Rab9 promoter act: inactive; p53 reactivation: inactive; FLuc counter: 24µM

Results for c1cncc(Nc2nc(-c3cccs3)cs2)c1 ?
NPC1 promoter act: inconclusive; ELG1 genotoxic: 9.2µM; Rab9 promoter act: 3.2µM; SMN2 splice enh: 11µM; p53 reactivation: inconclusive; FLuc counter: 19µM

Results for O=C(O)c1ccc(COc2ccc3ccccc3c2)o1 ?
NPC1 promoter act: inconclusive; ELG1 genotoxic: inconclusive; Rab9 promoter act: inconclusive; p53 reactivation: inactive; FLuc counter: 19µM

Results for Oc1ccc(F)cc1-c1cc(-c2ccc3c(c2)OCCO3)n[nH]1 ?
NPC1 promoter act: 3.2µM; ELG1 genotoxic: inconclusive; Rab9 promoter act: 1.8µM; SMN2 splice enh: 13µM; p53 reactivation: inconclusive; FLuc counter: 2.4µM

How did Cc1ccc2nc(NC(=O)c3ccc(N4C(=O)CCC4=O)cc3)sc2c1 do in these assays?
NPC1 promoter act: inactive; ELG1 genotoxic: inactive; Rab9 promoter act: inactive; SMN2 splice enh: inactive; p53 reactivation: inactive; FLuc counter: inconclusive

Results for O=C(c1ccc(Cl)cc1)N1CCn2c1nc1ccccc12 ?
NPC1 promoter act: inactive; ELG1 genotoxic: inactive; Rab9 promoter act: inconclusive; SMN2 splice enh: inconclusive; p53 reactivation: inactive; FLuc counter: inconclusive

What do the screens show for `O=c1c2c([N+](=O)[O-])cc([N+](=O)[O-])cc2sn1Cc1ccccc1`?
NPC1 promoter act: inactive; ELG1 genotoxic: inactive; Rab9 promoter act: inactive; p53 reactivation: inactive; FLuc counter: 9.5µM

What do the screens show for `COc1cc(NC(=O)c2ccc(N)nc2)cc(C(=O)Nc2cccc(C(F)(F)F)c2)c1`?
NPC1 promoter act: inactive; ELG1 genotoxic: inactive; Rab9 promoter act: inactive; p53 reactivation: inactive; FLuc counter: 7.6µM

How did NC(=S)N/N=C1\CCOc2ccc(F)cc21 do in these assays?
NPC1 promoter act: inactive; ELG1 genotoxic: inactive; Rab9 promoter act: inactive; p53 reactivation: inactive; FLuc counter: inactive

What do the screens show for `CC(=O)c1sc(N/N=C\c2ccccc2O)nc1C`?
NPC1 promoter act: inconclusive; ELG1 genotoxic: 6.5µM; Rab9 promoter act: inconclusive; SMN2 splice enh: inconclusive; p53 reactivation: inconclusive; FLuc counter: 3.4µM

Results for O=c1oc(-c2ccc([N+](=O)[O-])cc2)nc2ccc(O)cc12 ?
NPC1 promoter act: inactive; ELG1 genotoxic: inactive; Rab9 promoter act: inconclusive; SMN2 splice enh: inactive; p53 reactivation: inactive; FLuc counter: 15µM

How did CCC(=O)c1ccc(OCC(=O)Nc2nc(-c3cccnc3)cs2)cc1 do in these assays?
NPC1 promoter act: inactive; ELG1 genotoxic: inactive; Rab9 promoter act: inactive; p53 reactivation: inactive; FLuc counter: inactive

How did Nc1ccc2nc(-c3ccccc3)sc2c1 do in these assays?
SMN2 splice enh: 0.501µM; FLuc counter: 0.301µM

What do the screens show for `Cc1nc2n(c(=O)c1CCN1CCC(c3noc4cc(F)ccc34)CC1)CCCC2O` (centres undefined)?
NPC1 promoter act: inactive; Rab9 promoter act: inactive

Results for CN1CCN(CN2C(=O)C3C4C=CC(C3C2=O)C2C3C(=O)N(CN5CCN(C)CC5)C(=O)C3C42)CC1 (centres undefined) ?
SMN2 splice enh: inactive[9.22 µM]

How did Cc1[nH]c2ccc(C(=O)N3CCCCC3)cc2c1C do in these assays?
NPC1 promoter act: 3.2µM; ELG1 genotoxic: inconclusive; Rab9 promoter act: 3.2µM; SMN2 splice enh: 13µM; p53 reactivation: inactive; FLuc counter: 19µM
